# From PubChem BioAssay AID1117290 (Broad Institute, 2014)
# Potency and affinity values are given separately. Activity calls are given as the source filed them.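 How the source made its calls: active means every replicate test called active, each showing a drop in signal with a fitted potency within twice the top tested dose; inconclusive means tests disagree, or fits are weak, flat midrange or poor; inactive means every test flat, rising or fitted past the limit.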
# Experiment: A549 cell cytotoxicity, dose response, cytotoxicity control, CellTiter-Glo luminescence, dry powder, set 18 (AID 1117290)
# Conditions: A549 viability, CellTiter-Glo ATP luminescence, 72 h; series mostly up to 26 µM
row,SMILES,outcome
1,COc1ccc(C(=O)O)cc1S(=O)(=O)Nc1cccc(N2CCCCC2)c1C(F)(F)F,inactive
2,O=S(=O)(Nc1cc(C(F)(F)F)ccc1N1CCCCC1)c1ccc(Cl)cc1,inactive
3,CC(=O)N1CCN(C(=O)C2(NC(=O)Nc3ccc(C)cc3)CC2)CC1,inactive
4,COc1ccc(C(=O)O)cc1S(=O)(=O)Nc1cc(C(F)(F)F)ccc1N1CCOCC1,inactive
5,O=S(=O)(Nc1cc(C(F)(F)F)ccc1N1CCCCC1)c1ccc(C(F)(F)F)cc1,inactive
6,O=S(=O)(Nc1cc(C(F)(F)F)ccc1N1CCCCC1)c1cc(Cl)cc(Cl)c1,inactive
7,Cc1ccccc1S(=O)(=O)Nc1cc(C(F)(F)F)ccc1N1CCCCC1,inactive
8,CC(=O)N1CCN(C(=O)C2CCCN2C(=O)Nc2ccc(C)cc2)CC1 (stereo unspecified),inactive
9,CC(=O)N1CCN(C(=O)C2(NC(=O)Nc3ccc(C(C)C)cc3)CCCC2)CC1,inactive
10,CC(=O)N1CCN(C(=O)C2(NC(=O)Nc3ccccc3F)CCCCC2)CC1,inactive
11,COc1ccc(C(=O)O)cc1S(=O)(=O)Nc1cc(C(F)(F)F)ccc1N1CCN(C(C)=O)CC1,inactive
12,CC(=O)N1CCN(C(=O)C2(NC(=O)Nc3ccc(C(F)(F)F)cc3)CCCC2)CC1,inactive
13,NC(=NCCc1c[nH]c2ccccc12)NS(=O)(=O)c1cc(F)ccc1F,inactive
14,COc1ccc(C(=O)O)cc1S(=O)(=O)Nc1cc(C(F)(F)F)ccc1N1CCCCC1,inactive
15,CC(=O)N1CCN(C(=O)C2(NC(=O)Nc3ccc(F)cc3)CCCC2)CC1,inactive
16,COc1ccc(C(=O)Nc2cc(F)ccc2N2CCCCC2)cc1S(=O)(=O)O,inactive
